# Screening data: PubChem, several laboratories
# The full list was thinned out, with hits kept by preference.
# BoNT-F LC inh: inhibitors of Botulinum neurotoxin F light chain protease. inhibition, % at 10 µM. 0.22% of 360,000 active. Multiplex microsphere protease cleavage assay, flow cytometry; in the data active = inhibition above about 35%, passing the limit was not always enough; inconclusive = no clear call, values can overlap the other calls; also: plate controls were buffer without enzyme for full effect and enzyme alone for no effect
# Bead autofluor: counter-screen for toxin protease inhibitors: compound fluorescence; compound autofluorescence counterscreen, microsphere flow cytometry; active compounds read high; 3.1% of 360,000 active; AID 624483; fluorescence intensity (concentration not given with the values); in the data active = fluorescence intensity above about 16000; inconclusive = no clear call, values can overlap the other calls
# Anthrax LF inh2: blocks Bacillus anthracis lethal factor protease; P15917; 0.12% of 360,000 active; multiplex microsphere protease cleavage assay, LF; inhibition, % at 10 µM; AID 588501; also: plate controls were buffer without enzyme for full effect and enzyme alone for no effect
# TcdB GH inh: inhibitors of Clostridioides difficile toxin B glycohydrolase | P18177 | TcdB glycohydrolase enzymatic assay, plate reader | inhibition, % at 9.99 µM | 0.24% of 350,000 active | AID 652162; in the data active = inhibition above about 10%
# BoNT-A LC inh2: inhibitors of Botulinum neurotoxin A light chain protease. multiplex microsphere protease substrate cleavage, flow cytometry. inhibition, % at 10 µM. AID 588499. 0.17% of 360,000 active; also: plate controls were buffer without enzyme for full effect and enzyme alone for no effect
# Starred values were filed as active, the others as inactive; ? = inconclusive; · = no result shown. Rule as the data show it, unless noted: active = inhibition above about 30%; inconclusive = no clear call, values can overlap the other calls; inactive = below that.
SMILES,BoNT-F LC inh,Bead autofluor,Anthrax LF inh2,TcdB GH inh,BoNT-A LC inh2
CCOc1ccc(CCN2C(=O)CCC2(C)C(=O)NC(C)CC)cc1OCC (stereo unspecified),0,23716*,2,-1,0
Cc1cccc(NC(=O)c2cc(NC(=O)C3CC=CCC3C(=O)O)ccc2N2CCOCC2)c1 (stereo unspecified),-5,23987*,0,·,-1
Cc1ccc2c(c1)N(CCC(=O)NCC1COc3ccccc3O1)C(=O)CO2 (stereo unspecified),3,21396*,-6,·,1
O=C1CN(Cc2ccc(F)cc2)C[C@H]2[C@@H](c3ccc(-c4ccccc4F)cc3)[C@H](CO)N12,·,·,·,1,·
Cn1c(=O)cc(OCCCC(=O)N2CCC3(CC2)OCCO3)c2ccccc21,-11,4019,-7,·,-2
CCCC#Cc1cnc2c(c1)C(=O)N([C@H](C)CO)C[C@H](C)[C@H](CN(C)C(=O)c1cccnc1)O2,·,·,·,1,·
O=C(CSc1nnc(-c2ccc(S(=O)(=O)N3CCOCC3)cc2)o1)c1ccccc1F,-4,9402,-4,·,-1
O=C(CSc1cccc(C(F)(F)F)c1)Nc1ccc(Cl)cc1Cl,-2,19968*,0,·,?
O=C(C[C@@H]1CC[C@H]2[C@@H](COC[C@@H](O)CN2S(=O)(=O)c2ccccc2F)O1)NCc1ccccc1F,·,·,·,0,·
COc1ccc(OCc2nn3c(-c4ccco4)nnc3s2)cc1,-7,2334,0,·,0
C=CCSc1ncnc2c1oc1nc3c(cc12)COC(C)(C)C3,1,5360,7,-1,0
O=C(c1ccc(COc2ccc(Cl)cc2)o1)N1N=C(C(F)F)CC1(O)C(F)F (stereo unspecified),-7,1977,0,-1,-1
CCN1CCN(CC(O)COc2ccc(Cl)cc2)CC1 (stereo unspecified),6,2441,1,·,0
O=C(NCCN1CCOCC1)c1cc(-c2ccc(F)cc2)on1,0,10876,5,·,0
OCCNc1nc2ccc(Cl)cc2[nH]1,4,22121*,0,·,4
O=C(c1csc2ccccc12)N1CCN(c2ccccn2)CC1,1,2383,-2,·,1
O=C(CCN1C(=O)COc2ccccc21)NCc1ccco1,-12,10601,-3,·,-2
COc1ccc(-c2cnn3c(N)c(S(=O)(=O)c4ccccc4)cnc23)cc1,-2,20604*,-3,·,-1
Cc1ccnc(N2CCC(C(=O)NCc3ccc(F)cc3)CC2)n1,-2,4828,3,1,0
O=C(CCCn1c(SCC(=O)NCC2CCCO2)nc2ccccc2c1=O)NCC1CCCO1 (stereo unspecified),-4,20974*,-1,·,-2
Cc1nc2ccccc2c(=O)n1NC(=O)c1c(O)c2c(n(CC(C)C)c1=O)CCCC2,2,19971*,0,·,1
Cc1cccc(S(=O)(=O)N[C@H]2CC[C@H](CCNS(=O)(=O)c3ccccc3F)O[C@H]2CO)c1,·,·,·,0,·
C[C@H](CO)N1C[C@H](C)[C@@H](CN(C)C(=O)NC2CCCCC2)Oc2ccc(NC(=O)Nc3ccc4c(c3)OCO4)cc2CC1=O,·,·,·,-1,·
Cn1c(SCC(=O)Nc2nc3c(s2)CCCC3)nnc1-c1ccccc1,-2,20299*,-6,·,-1
Cc1[nH]n(C(N)=S)c(=O)c1N=Nc1ccc(S(=O)(=O)N2CCCCCC2)cc1,-12,21910*,-3,·,?
SMILES,BoNT-F LC inh,Bead autofluor,Anthrax LF inh2,TcdB GH inh,BoNT-A LC inh2
CC(C)(O)C1=NOC(c2ccccc2)C1 (stereo unspecified),1,16732*,-3,·,0
Cc1ccccc1-c1noc(C2CCCCC2)n1,-4,22659*,-2,·,?
CCCN1CN(Cc2ccco2)c2nc3ccccc3n2C1,4,18478*,1,-1,?
O=c1ccnc(SCc2ccccc2Cl)[nH]1,0,16496*,1,·,0
COc1ccc(OC)c(NC(=O)C2C3C=CC(C3)C2C(=O)NCc2ccccn2)c1 (stereo unspecified),-8,21062*,-2,·,-4
CCn1c(CNC(=O)c2ccccc2F)nnc1SCC(=O)NC1CCCCC1,-3,2241,-2,0,0
CCOCCCNC(=S)NNC(=O)CCn1nc(C)c(Br)c1C,-5,24089*,-1,1,-5
COC(=O)c1cc(OC)c(OC)cc1NC(=O)Nc1ccccc1OC,-1,23051*,-2,·,1
CCc1ccc(OCC2Cn3c(nc4c3c(=O)[nH]c(=O)n4C)O2)cc1 (stereo unspecified),?,4085,-5,2,1
Nc1nc(CN2CCN(Cc3ccccc3)CC2)nc(Nc2ccccc2)n1,9,19782*,0,1,7
O=C(CC1NC(=O)NC1=O)Nc1ccc(Cl)cc1 (stereo unspecified),19,?,-16,·,9
CCN(c1ccccc1)S(=O)(=O)c1cc(OC)ccc1OC,1,22526*,-3,·,1
C[C@H]1CCCCO[C@H](CN(C)Cc2ccncc2)[C@@H](C)CN([C@@H](C)CO)C(=O)c2cc(NC(=O)Nc3cccc4ccccc34)ccc2O1,·,·,·,-1,·
O=C1c2ccccc2C(=O)N1CCCCN(C(=O)c1ccco1)c1ccc(Cl)cc1,1,3220,-4,·,0
CC(C)C(NC(=O)COc1ccccc1)C(=O)O (stereo unspecified),9,19854*,-6,·,6
O=C1CCC(C(=O)OCC(=O)c2c[nH]c3ccccc23)=NN1,-4,2538,2,·,0
Cc1ccc(-c2nnc(SCC(=O)Nc3ccc(S(=O)(=O)N4CCCCCC4)cc3)o2)cc1,11,9547,1,·,1
O=c1[nH]c(/C=C\c2ccc(O)cc2)nc(O)c1[N+](=O)[O-],-1,3856,6,16*,0
c1ccc(SCc2nc3ccccc3[nH]2)cc1,-10,24904*,1,·,-7
CCOc1ccc(C(CCc2ccccc2)NC(=O)c2ccccc2)cc1OCC (stereo unspecified),5,21649*,2,·,?
CCOC(=O)c1ccc(N2N=C(C)/C(=C/C=C/c3ccco3)C2=O)cc1,-6,22790*,-5,·,?
COc1ccc(C)cc1NC(=O)CSc1nnc(-c2ccco2)n1Cc1ccco1,-5,17132*,0,·,-2
CCOC(=O)Cn1nc(C)n(-c2ccc(C(C)C)cc2)c1=O,-5,16947*,-4,·,-2
COc1ccccc1Nc1nc2c(C)cccc2cc1C#N,1,16724*,-1,·,0
CC(C)NC(=O)N1CC[C@@H]2[C@H]1c1cc(-c3ccc(F)cc3)ccc1N(C)[C@H]2CO,·,·,·,12*,·
CCOC(=O)CSc1nc2c(c(=O)[nH]c(=O)n2C)n1CCCc1ccccc1,-3,22767*,-2,·,-2
S=C(NCCCN1CCOCC1)Nc1ccc(Nc2ccccc2)cc1,-4,4053,3,5,-1
CCOC(=O)Nc1cccc(OCC(=O)Nc2ccccc2OCC)c1,-2,22734*,-3,·,-1
COc1ccc(S(=O)(=O)NCCCCCC(=O)NCCCN2CCOCC2)cc1,2,20933*,-2,0,3
